Screening results as filed in PubChem BioAssay.
Hits are enriched below; roughly 9.2% of the tested compounds scored in any of these assays.
NPC1 promoter act = NPC1 promoter activation | Huh7 NPC1 promoter luciferase reporter, 24 h | Potency, µM (doses to about 9.22 µM), for inactives: at the highest dose activation, hits mostly activators | hit rate 2.4% among 320,000 | AID 485313; further: % of control where 0% means no effect; nearly all actives have a fitted effect of over 60% in size
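NPC1 promoter–luciferase Huh7 cells; 24 h compound; luminescence.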
Rab9 prom act = activators of Rab9 promoter | Huh7 Rab9 promoter-luciferase reporter, luminescence, 24 h | Potency, µM (top dose mostly 9.22 µM), for inactives: top-dose activation, negative = inhibition, usual class: activators | AID 485297 | hit rate 2.8% among 320,000; further: % of control where 0% means no effect; nearly all actives have a fitted effect of over 60% in size
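Quantitative HTS format; Huh7 Rab9-luciferase reporter cells (1500/well) receive compound 2 h post-plating, incubate 24 h at 37 °C, then get luciferase reagent for 10 min before luminescence reading.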
ELG1 genotoxic = inducers of genotoxicity in HEK293T ELG1-luciferase cells; hit rate 1.3% among 330,000; HEK293T ELG1-luciferase reporter, luminescence, 16 h; Potency, µM (highest dose often 46 µM), for inactives: at the highest dose activity change, positive = activation, hits mostly activators; further: % of control where 0% means no effect; nearly all actives have a fitted effect of over 60% in size
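HEK293T cells expressing luciferase-tagged ELG1 were exposed to compound or DMSO vehicle for 16 hr at 37 °C and 5% CO2. Luciferase activity was then measured with ONE-Glo after 30 min at room temperature.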
FLuc counter = inhibits or activates purified firefly luciferase, miR-21 counter-screen; P08659; purified FLuc, Km substrates, luminescence inhibition; Potency, µM (doses to about 57.5 µM), for the others: at the top dose activity change, negative = inhibition, actives largely listed as inhibitors; hit rate 6.9% among 360,000;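 further: plate controls were vehicle for no effect and reference inhibitor for full effect; nearly all actives have a fitted effect of over 55% in size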
Target sequence (P08659 whole entry, looked up): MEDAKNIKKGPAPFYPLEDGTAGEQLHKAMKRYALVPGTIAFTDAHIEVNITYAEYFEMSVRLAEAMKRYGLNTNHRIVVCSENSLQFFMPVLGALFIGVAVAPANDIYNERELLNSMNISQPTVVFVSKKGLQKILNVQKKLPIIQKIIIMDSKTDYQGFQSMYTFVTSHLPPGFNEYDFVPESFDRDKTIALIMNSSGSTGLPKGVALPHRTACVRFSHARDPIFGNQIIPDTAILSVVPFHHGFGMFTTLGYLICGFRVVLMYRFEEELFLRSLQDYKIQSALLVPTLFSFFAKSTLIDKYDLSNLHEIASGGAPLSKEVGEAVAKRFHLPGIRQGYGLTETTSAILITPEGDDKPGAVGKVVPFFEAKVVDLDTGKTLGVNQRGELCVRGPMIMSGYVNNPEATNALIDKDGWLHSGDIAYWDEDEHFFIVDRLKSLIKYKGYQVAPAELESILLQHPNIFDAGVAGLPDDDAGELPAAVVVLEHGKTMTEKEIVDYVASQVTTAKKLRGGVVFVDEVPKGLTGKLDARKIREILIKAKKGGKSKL
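Purified P. pyralis luciferase, 10 nM final, with Km-level 10 uM D-luciferin and 10 uM ATP in 50 mM Tris acetate pH 7.5, 10 mM Mg acetate, 0.01% Tween-20, 0.05% BSA; 6-point qHTS titration about 60 µM downward; luminescence read.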
SMN2 splice enh = SMN2 splice variant enhancement | HEK293 SMN2-luciferase splicing reporter, luminescence, 30-36 h | Potency, µM (series often up to 46.1 µM), inactives show at the top dose activity change, positive = activation, most hits filed as activators | hit rate 2.8% among 210,000 | AID 1458; further: % of control where 0% means no effect; nearly all actives have a fitted effect of over 55% in size
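qHTS luciferase splicing reporter: luminescence rises when SMN2 exon 7 is included in transfected HEK293 cells. Compound exposure lasted 30-36 h at 37C, with 4.5 mM final sodium butyrate as control, followed by a ONE-Glo read.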
ELG1 DNA repair = inhibitors of ELG1-dependent DNA repair in HEK293T cells; AID 504467; HEK293T ELG1-luciferase reporter, luminescence, 16 h; DNA damage induced by 5-fluorouridine; hit rate 2.3% among 330,000; Potency, µM (series often up to 46.1 µM), without a hit: top-dose activity change, negative = inhibition, hits mostly inhibitors; further: on the % scale 0 is the no-effect control and ±100 the full control effect; nearly all actives have a fitted effect of over 55% in size
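Luminescence from the luciferase reporter, measured 30 min after ONE-Glo reagent at room temperature, was the read-out. Beforehand, 2,000 cells per well were exposed for 16 hr at 37 °C to 5-fluorouridine together with compound or vehicle.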
Numbers without * were called inactive; ? = inconclusive; / = not tested or not shown; [ ] = another dose, or the depositor's remark. The call rests on the fitted dose curve; in most records, active means well fitted curve in the direction sought with a large enough effect; inconclusive means small, poorly fitted or top-dose-only effect, or another doubt; inactive means no such curve, though single readings can be large; an effect the other way counts as inactive or inconclusive. Potency means the concentration at half of the fitted maximal effect.

SMILES	NPC1 promoter act	Rab9 prom act	ELG1 genotoxic	FLuc counter	SMN2 splice enh	ELG1 DNA repair
CN(Cc1c(F)cccc1Cl)C(=O)CNC(=O)c1cccs1	4µM*	?	?	?	/	?
Cc1ccc(C(=O)Nc2cccc3cccnc23)cc1C	2.8µM*	?	?	12µM*	/	?
CC(=O)Nc1ccc(C2=NN(Cc3nnc(-c4ccccc4)o3)C(=O)SC2)cc1	8%	9%	-3%	?	15%	16µM*
Cc1cc(Cl)ccc1N=c1ssnc1Cl	0%	-1%	-23%	?	-23%	16µM*
COCCNC(=O)c1cc(-c2ccccc2OC)on1	9%	?	?	21µM*	36%	?
CC1=NN(c2ccccc2)C(=O)/C1=C\c1sccc1C	-5%	-2%	4%	7.6µM*	/	?
CCC(C(=O)OC)n1cnc2c(nnn2-c2ccc(C)cc2)c1=O (stereo not given)	-1%	0%	11%	-12%	/	?
COc1cc(NC(=O)CN2CCN(c3ccc(F)cc3)CC2)cc(OC)c1	/	/	/	2%	/	/
CCCCOC(=O)c1ccc(NC(=O)Cc2coc3c(C)c(C)ccc23)cc1	/	/	/	-4%	9%	/
O=C(Nc1ncccc1O)c1cccc(S(=O)(=O)NCc2ccccc2)c1	-2%	-6%	0%	3%	/	?
O=C(CCN1C(=O)/C(=C/c2ccc3c(c2)OCO3)SC1=S)Nc1ccc(C(=O)O)cc1	0%	2%[1.84 µM]	9%	9.5µM*	/	3%
CCSc1nsc(NC(=O)Nc2ccccc2F)n1	2.8µM*	1.6µM*	-5%	11µM*	/	?
CCOc1cc(C2CC(=O)Nc3c2c(C)nn3-c2nc(C)cc(C)n2)ccc1O (stereo not given)	/	/	/	3%	/	/
O=C(N/N=C\c1cccc(OC(=O)c2ccco2)c1)c1ccc2c(c1)OCO2	24%	25%	15µM*	1.7µM*	?	?
COc1ccc(N2CC(NC(=O)c3ccc4ccccc4c3)CC2=O)cc1OC (stereo not given)	-2%	-1%	15%	4%	/	8%
COc1c(Cl)cc(C(=O)N(Cc2ccc(C)o2)C2CCS(=O)(=O)C2)cc1Cl (stereo not given)	/	/	/	-4%	-13%	/
Cc1ccc(-c2nc(CCNC(=O)C(=O)Nc3ccc(C)c(C)c3)cs2)cc1	/	/	/	1%	/	/
O=C(COc1ccccc1)N/N=C/c1ccc2c(c1)OCO2	4%	0%	12%	?	3%	-8%
COc1ccc(-c2cccc(NS(=O)(=O)c3cc([N+](=O)[O-])ccc3Cl)c2)nn1	0%	2%	0%	-15%	/	4%
COC(=O)c1c(C)[nH]c(C(=O)OCc2csc(CC(=O)Nc3ccccc3C)n2)c1C	/	/	0%	/	/	8.2µM*
Cc1cc(NC(=O)c2ccc3c(c2)OCO3)no1	2.5µM*	1.6µM*	?	11µM*	11µM*	?
CCc1ccc2c(CC(=O)Nc3cccc(S(=O)(=O)N4CCOCC4)c3)coc2c1	3%	1%	0%	?	/	-21%
O=C(O)c1cccc(-c2nc(-c3ccccc3C(F)(F)F)no2)c1	/	/	/	0.17µM*	/	/
CC(NC(=O)c1cc(COc2ccccc2)on1)c1nccs1 (stereo not given)	1.4µM*	1.4µM*	8.2µM*	4.8µM*	/	?
Cc1ccccc1Oc1cc(-n2ncc(Cl)c(Cl)c2=O)ncn1	-33%	-46%	-8%	-5%	-83%	5.8µM*
Cc1cc(NC(=O)Cn2c(=O)nc(-c3ccccc3F)c3cc(Cl)ccc32)ccc1Br	/	/	/	-10%	4%	/
Cc1ccc(C(=O)OCC(=O)N2CCNC2=O)c(C)c1	?	?	?	21µM*	/	?
O=C(CCC(=O)N1CC2CCCN2c2ccccc21)NCc1ccccc1 (stereo not given)	/	/	/	-8%	/	/
